This passage reports relative cell viability results from the supplement of paper PMC7184167.

Structures are written as SMILES. Counter-ions that a name gives are not always drawn.

For this experiment, the system named is replication-induced senescent mouse newborn dermal fibroblasts (NBF). Description: relative cell viability of senescent cells (fraction); higher = less killing of senescent cells. Conditions: 1 µM; 3 days. The procedure:
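Replication-induced senescent newborn mouse skin fibroblasts (NBFs) in 24-well plates were treated with a Selleck FDA-approved drug library at 1 µM for 3 days.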
The molecule `Cc1nc(=O)c2cc(CN(C)c3ccc(C(=O)N[C@@H](CCC(=O)O)C(=O)O)s3)ccc2[nH]1` [Raltitrexed] came in with a relative cell viability of 0.916. To `CCOc1cc(CC(=O)N[C@@H](CC(C)C)c2ccccc2N2CCCCC2)ccc1C(=O)O` [Repaglinide] belongs 0.978. To `C[C@]12CC[C@@H]3c4ccc(O)cc4CC[C@H]3[C@@H]1CCC2=O` [Estrone] belongs 1. To `CNS(=O)(=O)CCc1ccc2[nH]cc(C3CCN(C)CC3)c2c1` [Naratriptan HCl] belongs 1.14; to `COc1ccc(C2CNC(=O)C2)cc1OC1CCCC1` (stereo not given) [Rolipram], 1.07; to `Cn1c(=O)c2nc[nH]c2n(C)c1=O` [Theophylline], 0.828. As to `CC(C)[C@H](N)C(=O)OCCOCn1cnc2c(=O)nc(N)[nH]c21` [Valaciclovir HCl], the relative cell viability turned out to be 0.909. On to `CC(C)OC(=O)C(C)(C)Oc1ccc(C(=O)c2ccc(Cl)cc2)cc1` [Fenofibrate], for which the relative cell viability amounted to 1.06.

In turn, `COC(=O)C1=C(C)NC(C)=C(C(=O)OC)C1c1ccccc1[N+](=O)[O-]` [Nifedipine] showed a relative cell viability of 1.01. Then `NS(=O)(=O)c1cc2c(cc1Cl)NCNS2(=O)=O` [Hydrochlorothiazide], with 1.07; and `Cc1cnc(C(=O)NCCc2ccc(S(=O)(=O)NC(=O)NC3CCCCC3)cc2)cn1` [Glipizide], with 0.23; and `Cc1ccc(F)c(NC(=O)Nc2ccc(-c3cccc4[nH]nc(N)c34)cc2)c1` [Linifanib (ABT-869)], with 0.927. To `Nc1nc(=O)n([C@@H]2CS[C@H](CO)O2)cc1F` [Emtricitabine] belongs 1.04. To `Nc1ncn([C@H]2C[C@H](O)[C@@H](CO)O2)c(=O)n1` [Decitabine] belongs 0.211; to `CCC(C)(C)C(=O)O[C@H]1C[C@@H](C)C=C2C=C[C@H](C)[C@H](CC[C@@H]3C[C@@H](O)CC(=O)O3)[C@H]21` [Simvastatin], 0.965; to `Cc1ccnc2c1NC(=O)c1cccnc1N2C1CC1` [Nevirapine], 1.02. In turn, `COCCOC(=O)C1=C(C)NC(C)=C(C(=O)OC(C)C)C1c1cccc([N+](=O)[O-])c1` (stereo not given) [Nimodipine] yielded a relative cell viability of 1.15. `CC(=O)Nc1ccc(O)cc1` [Acetaminophen]: the relative cell viability is 0.803.

Molecule `O=C(/C=C/c1cccc(S(=O)(=O)Nc2ccccc2)c1)NO` [Belinostat (PXD101)] gave a relative cell viability of 0.941.

In turn, `Nc1ccc(O)c(C(=O)O)c1` [Mesalamine] returned a relative cell viability of 0.351. To `CNC(=O)c1cc(Oc2ccc(NC(=O)Nc3ccc(Cl)c(C(F)(F)F)c3)cc2)ccn1` [Sorafenib Tosylate] belongs 0.528. Molecule `CN(CCOc1ccc(NS(C)(=O)=O)cc1)CCc1ccc(NS(C)(=O)=O)cc1` [Dofetilide] came in with a relative cell viability of 1.02. Then `CN1CC(=O)N2[C@H](c3ccc4c(c3)OCO4)c3[nH]c4ccccc4c3C[C@@H]2C1=O` [Tadalafil], with 0.318; and `COc1ccccc1OCC(O)CO` (stereo not given) [Guaifenesin], with 1.12. Then `O=C(C1CCCCC1)N1CC(=O)N2CCc3ccccc3C2C1` (stereo not given) [Praziquantel], with 1.07. Then `Cc1ccc(NC(=O)c2ccc(CN3CCN(C)CC3)cc2)cc1Nc1nc(-c2cccnc2)cs1` [Masitinib (AB1010)], with 0.602. As for `Nc1ccn([C@H]2CC[C@@H](CO)O2)c(=O)n1` [Zalcitabine], the relative cell viability was 0.129.

For the molecule `CO[C@H]1C[C@@H]2CC[C@@H](C)[C@@](O)(O2)C(=O)C(=O)N2CCCC[C@H]2C(=O)O[C@H]([C@H](C)C[C@@H]2CC[C@@H](O)[C@H](OC)C2)CC(=O)[C@H](C)/C=C(\C)[C@@H](O)[C@@H](OC)C(=O)[C@H](C)C[C@H](C)/C=C/C=C/C=C/1C` [Rapamycin (Sirolimus)], the relative cell viability was found to be 0.735. To `CS(=O)(=O)N1CCN(Cc2cc3nc(-c4cccc5[nH]ncc45)nc(N4CCOCC4)c3s2)CC1` [Pictilisib (GDC-0941)] belongs 0.681; to `C[C@]12C=CC(=O)C=C1CC[C@@H]1[C@@H]2[C@@H](O)C[C@@]2(C)[C@H]1CC[C@]2(O)C(=O)CO` [Prednisolone], 1.01; to `C[C@H]1[C@H](NC(=O)/C(=N\OC(C)(C)C(=O)O)c2csc(N)n2)C(=O)N1S(=O)(=O)O` [Aztreonam], 1.06.

In turn, `CN(C/C=C/C#CC(C)(C)C)Cc1cccc2ccccc12` [Terbinafine] came in with a relative cell viability of 0.403. Then `C[C@H](Cc1cc2c(c(C(N)=O)c1)N(CCCO)CC2)NCCOc1ccccc1OCC(F)(F)F` [Silodosin], with 0.806; and `CC(=O)O[C@@]12CO[C@@H]1C[C@H](O)[C@@]1(C)C(=O)[C@H](O)C3=C(C)[C@@H](OC(=O)[C@H](O)[C@@H](NC(=O)OC(C)(C)C)c4ccccc4)C[C@@](O)([C@@H](OC(=O)c4ccccc4)[C@H]21)C3(C)C` [Docetaxel], with 0.565; and `Nc1nc2ccc(OC(F)(F)F)cc2s1` [Riluzole], with 0.836. Then `COc1ccc([C@]2(C#N)CC[C@@H](C(=O)O)CC2)cc1OC1CCCC1` [Cilomilast], with 0.332. In the case of `CC/C(=C(/CC)c1ccc(O)cc1)c1ccc(O)cc1` [Diethylstilbestrol], the relative cell viability stood at 1.06.

The molecule `Oc1ncnc2[nH]ncc12` [Allopurinol] returned a relative cell viability of 0.796. To `N=C(N)NC(=N)N1CCOCC1` [Moroxydine HCl] belongs 0.965; to `C[C@@H]1CN(c2c(F)c(N)c3c(=O)c(C(=O)O)cn(C4CC4)c3c2F)C[C@H](C)N1` [Sparfloxacin], 0.71.
